The text below walks through data of PubChem BioAssay (Tox21).

Results filed as inconclusive are left out. Activity calls are given as the source filed them. Calls follow the shape of the full dose curve.
% is scaled to controls: 0 for no effect and ±100 for the full control effect; potency is read from the fitted curve at half-maximal effect.

Acetylcholinesterase (Homo sapiens), sequence (P22303 whole entry, looked up): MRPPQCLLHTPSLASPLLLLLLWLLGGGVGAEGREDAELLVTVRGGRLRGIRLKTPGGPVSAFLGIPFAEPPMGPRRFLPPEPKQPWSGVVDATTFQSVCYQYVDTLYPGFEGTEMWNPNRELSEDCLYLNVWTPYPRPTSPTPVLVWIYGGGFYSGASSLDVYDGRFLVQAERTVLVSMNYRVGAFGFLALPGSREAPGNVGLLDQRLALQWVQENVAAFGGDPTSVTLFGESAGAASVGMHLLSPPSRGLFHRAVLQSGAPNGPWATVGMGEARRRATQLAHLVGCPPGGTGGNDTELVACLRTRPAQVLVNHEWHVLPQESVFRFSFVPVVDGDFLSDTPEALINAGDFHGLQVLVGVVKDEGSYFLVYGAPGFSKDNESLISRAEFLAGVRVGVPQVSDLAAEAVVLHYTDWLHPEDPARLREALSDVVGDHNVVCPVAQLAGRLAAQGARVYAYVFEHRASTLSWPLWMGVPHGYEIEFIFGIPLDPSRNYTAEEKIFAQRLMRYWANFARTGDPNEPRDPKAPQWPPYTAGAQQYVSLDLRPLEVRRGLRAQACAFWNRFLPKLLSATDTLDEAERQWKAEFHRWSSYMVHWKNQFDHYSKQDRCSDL

For the assay, the target named is Acetylcholinesterase (Homo sapiens) (UniProt P22303). The assay is described as follows: Acetylcholinesterase (AChE) small molecule antagonists: fluorescence cell-based qHTS assay (AID 1347398). Also: nearly all actives have a fitted effect of over 50% in size. The settings on record: SH-SY5Y cells; Potency: AChE activity; outcome: AChE activity; series mostly up to 115 µM; activity change, negative = inhibition: at the top concentration. In outline:
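SH-SY5Y, 2,000 cells/well, attached overnight; cmpd 30 min 37 C; acetylthiocholine/Thiolite Green cocktail 40 min RT; fluorescence Ex/Em 490/520 nm.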
Regarding `CC1(C)O[C@@H]2C[C@H]3[C@@H]4CCC5=CC(=O)C=C[C@]5(C)[C@H]4[C@@H](O)C[C@]3(C)[C@]2(C(=O)CO)O1`, the “activity change, negative = inhibition” value was 16.9% [at 53.7 µM] (inactive).
`CCCCC(CC)COCCCN` (stereo not given): the “activity change, negative = inhibition” value was -21.1% (inactive).
`Oc1ccc(/C=C/c2cc(O)cc(O)c2)cc1`: the Potency entry is “inactive”.
In the case of `CCCCCCCCC=O`, the “activity change, negative = inhibition” value is -6.69% (inactive).
`NC(=O)c1ccc([N+](=O)[O-])cc1Cl`: the Potency entry is “inactive”.
Still for that read-out and setting: in the case of `Oc1ccc(Cc2ccccc2O)cc1` it was “inactive”; in that of `CN1C(C(=O)Nc2ccccn2)=C(O)c2ccccc2S1(=O)=O`, “inactive”.
On to `C=CC(=O)OCCOCCOCC`, for which the “activity change, negative = inhibition” value was 2.23% (inactive).
For `CCCCCCCCCCCCCC(=O)OC(C)C`, the Potency result was “inactive”.
For the molecule `CC(C)c1ccc(C(=O)N=C(N)N)cc1S(C)(=O)=O`, the molecule was called inactive.
Turning to `Nc1cc([N+](=O)[O-])ccc1O`, the Potency result is “inactive”.
In the case of `O=C(O)c1cc(-c2ccccc2)nc2ccccc12`, the Potency entry was “inactive”.
As for `Cn1nnc2c(C(N)=O)ncn2c1=O`, the “activity change, negative = inhibition” value is 5.47% [at 53.7 µM] (inactive).
Still for that read-out and setting: in the case of `CC(C)CCCC(=O)O` it was 4.73% (inactive); in that of `O=[N+]([O-])c1ccc(CCO)cc1`, 0.753% (inactive).
The same measure, in the same setting: the same measure for `CCCC1C(CC)=CC(CC)=CN1c1ccccc1` (stereo not given): -13.7% (inactive).
Turning to `COc1ccc(C(=O)CC(=O)c2ccc(C(C)(C)C)cc2)cc1`, the Potency result was “inactive”.
In the case of `NC(N)=NS(=O)(=O)c1ccc(N)cc1`, the “activity change, negative = inhibition” value is 8.14% [at 53.7 µM] (inactive).
For the molecule `CN1CCN(N)CC1`, the “activity change, negative = inhibition” value is 7.12% [at 53.7 µM] (inactive).
With `C=CC(=O)NC(C)(C)CS(=O)(=O)O`, the Potency result was “inactive”.
Turning to `Nc1ccccc1N`, the “activity change, negative = inhibition” value is -9.71% (inactive).
On to `CCCCC(CC)COC(=O)CCCCC(=O)OCc1ccccc1` (stereo not given), for which the “activity change, negative = inhibition” value is -8.67% (inactive).
Same read-out and setting: in the case of `CCN(CC)CCSC(=O)C(c1ccccc1)c1ccccc1` it was 5.37% [at 53.7 µM] (inactive).
For `CNC(=O)N(c1ccccc1)c1ccccc1`, the Potency is 35.7 µM (active).
Regarding `CN(C)CCN1CCOCC1`, the “activity change, negative = inhibition” value was 5.11% (inactive).
The same measure, in the same setting: in the case of `C1CSCCS1` it was -1.09% (inactive); in that of `CC(C)CC(=O)OCc1ccccc1`, -0.0756% (inactive).
On the same count and under the same terms, in the case of `CC(C)C(=O)OCc1ccccc1` it was -1.83% (inactive).
Still for that read-out and setting: in the case of `CC(NCCC(c1ccccc1)c1ccccc1)c1ccccc1` (stereo not given) it was -15.3% [at 53.7 µM] (inactive).
Regarding `CC(=O)OCCOC(C)=O`, the Potency entry is “inactive”.
On to `CCOC(=O)C1=C(C)NC(C)=C(C(=O)OC)C1c1cccc(Cl)c1Cl` (stereo not given), for which the “activity change, negative = inhibition” value is -6.17% [at 53.7 µM] (inactive).
Regarding `C=CCc1cc(OC)c(O)c(C(=O)NCCO)c1`, the “activity change, negative = inhibition” value was 3.98% [at 53.7 µM] (inactive).
Regarding `CC(C=O)c1ccccc1` (stereo not given), the “activity change, negative = inhibition” value is -3.08% (inactive).
The same measure, in the same setting: in the case of `OCCOCC#CCOCCO` it was 0.677% (inactive).
The same measure, in the same setting: the same measure for `N#CCC(=O)NN`: 0.889% [at 53.7 µM] (inactive).
In the case of `CNS(=O)(=O)c1cc(C(=O)N2CCC(CCN3C4CCC3CC(n3c(C)nc5ccccc53)C4)(c3cccc(F)c3)CC2)c(Cl)cc1F` (stereo not given), the Potency is 7.96 µM (active).
For `N#Cc1nc(Cl)c(Cl)c(Cl)c1Cl`, the “activity change, negative = inhibition” value is -21.4% (inactive).
`CCCc1c(OCCCCc2nn[nH]n2)ccc(C(C)=O)c1O`: the Potency entry is “inactive”.
As to `CC(=O)SC[C@@H](C)C(=O)N1CCC[C@H]1C(=O)N[C@@H](Cc1ccccc1)C(=O)O`, the “activity change, negative = inhibition” value is 16.8% [at 53.7 µM] (inactive).
Still for that read-out and setting: the same measure for `C/C=C/C=C/CO`: -5.94% (inactive).
